Consider 14 compounds from PubChem BioAssay (NCI).

Values joined by “and” are separate entries in the source; they are usually repeats but may differ in a detail not shown here. Identical values can stand only once. The panel holds about 83,000 compounds, 20% with a hit somewhere; the sample as a whole holds those more often.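 Percent growth is the endpoint: 0 to 100 indicates growth inhibition (40 means 60% inhibition), 0 means no net growth, and negative values indicate cell death.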 Active and inactive are the calls of the source. Rule for the calls: active = growth percent below 10; inactive = the rest.

In the assay the test system is MDA-MB-468 breast. Description: NCI-60 one-dose screen, 48 h (100 = growth as untreated, 0 = no growth, -100 = all killed). To be noted: 10 µM unless noted.
As for `COc1cc(C)ccc1Oc1nc(Nc2ccc(N3CCOCC3)cc2)ncc1N=Cc1cc(C(F)(F)F)cc(C(F)(F)F)c1`, the growth was 71% (inactive).
The result for `COc1ccc(C2=NN(c3nc(-c4ccc(OC)cc4)c(C#N)c(=O)n3C)C(=O)CC2)cc1` reads 96.2% (inactive); that for `Cc1cc(O)c(C(C)C)cc1N=O`, 62.6% (inactive) and 104% (inactive); that for `CN1CCN(CCCOc2ccc3nc(Nc4ccc(C(F)(F)F)c(Cl)c4)ccc3c2)CC1`, 30% (inactive).
The result for `Cc1ccc(/C=C/CC(=O)Nc2ccc(C(=O)Nc3ccc(F)cc3N)cc2)cn1` reads 53.5% (inactive); that for `CC1=CCC(OC(=O)C(C)(C)CC(O)(C(C)O)C(O)C2(C)C=CC(Cc3ccc(C(C)C)cc3)(C(C)C)CC2)(C(C)C)CC1` (centres undefined), 83.1% (inactive).
Consider `CN1CCCCC1CCN1c2ccccc2Sc2ccc(Cl)cc21` (centres undefined), for which the growth was 30.2% (inactive).
As for `c1ccc2c(c1)CCN(NCCN1CCCC1)C2`, the figure is 109% (inactive); as for `O=C1Nc2ccc(Cl)cc2/C1=C/c1ccc(OCc2ccc(F)cc2)cc1`, 97.3% (inactive); as for `N=C(N)c1ccc(-c2ccc(-c3ccco3)o2)cc1F`, -57.4% (active).
As for `CS(=O)(=O)c1nccc(-c2c(-c3ccc(F)c(OCCc4ccccc4)c3)nc3sccn23)n1`, the growth was -83.4% (active).
Consider `N#Cc1nc(-c2ccccc2)oc1S(N)(=O)=O`, for which the growth is 41.1% (inactive).
Consider `CN1C(=O)N(C)C2C1NN=c1s/c(=C\c3c[nH]c4ccccc34)c(=O)n12` (centres undefined), for which the growth was 39.5% (inactive).
Turning to `CCCCCCCC/C=C\CCCCCCCCOc1cccc(CC(=O)NCC[N+]2(C)CCOCC2)c1`, the growth is 86% (inactive).
